For experiment [1], the system named is S. cerevisiae SK1 pCDA2-eGFP (USY613), sporulating. Kind of experiment: CDA2-GFP sporulation assay sensitivity score (z-score vs DMSO controls); higher = stronger inhibition of sporulation, active = hit call of the paper.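 Note: active if sensitivity score above 5.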
The test system of experiment [2] is S. cerevisiae NKY1551 his4x/his4B, sporulating. Kind of experiment: HIS4 meiotic recombination assay sensitivity score (z-score vs DMSO controls); higher = stronger inhibition of sporulation/recombination, active = hit call of the paper.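 Note: active if sensitivity score above 5.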
The test system of experiment [3] is S. cerevisiae AD1-9 (efflux-pump deficient), vegetative growth in YPD. Kind of experiment: growth sensitivity score (doubling time z-score vs DMSO controls); higher = slower growth, strongly negative scores also mark growth inhibition (complete suppression), active = hit call of the paper. Put shortly:
(§1)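 Yeast (Saccharomyces cerevisiae BY4741 and AD1-9) was grown in rich medium in microtiter plates from a starting OD600 of 0.065, with optical density read every 15 min over 24 hours. The growth sensitivity score was the difference between compound and solvent-only means, divided by the solvent-only standard deviation. Every experiment had eight solvent-only wells.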

Experiment [4] relates to S. cerevisiae BY4741 (wild-type), vegetative growth in YPD. The description is as above. Put shortly:
as §1

Counter-ions that a name gives are not always drawn.

On to `O=c1c(O[C@@H]2O[C@H](CO)[C@H](O)[C@H](O)[C@H]2O)c(-c2ccc(O)c(O)c2)oc2cc(O)cc(O)c12` [Hyperoside] (stock concentration (mM, diluted 1:100): 8.8), for which the “CDA2-GFP sporulation assay sensitivity score” value in experiment [1] is 0.06 (inactive). Moreover, the “HIS4 meiotic recombination assay sensitivity score” value in experiment [2] was 0.06 (inactive). Also, the growth sensitivity score in experiment [3] was 0.09 (inactive); in experiment [4] it was -0.31 (inactive).
On to `CCCCc1nc(Cl)c(CO)n1Cc1ccc(-c2ccccc2-c2nnn[nH]2)cc1` [Losartan potassium] (stock concentration (mM, diluted 1:100): 9.2), for which the “CDA2-GFP sporulation assay sensitivity score” value in experiment [1] was -0.41 (inactive). In experiment [2], the “HIS4 meiotic recombination assay sensitivity score” value was -1.2 (inactive). In addition, the growth sensitivity score in experiment [3] is -1.21 (inactive); in experiment [4], -0.26 (inactive).
In the case of `Nc1nc(N)nc(-c2cc(Cl)ccc2Cl)n1` [Irsogladine maleate] (stock concentration (mM, diluted 1:100): 6.9), the “CDA2-GFP sporulation assay sensitivity score” value in experiment [1] is 0.91 (inactive). Further, in experiment [2], the “HIS4 meiotic recombination assay sensitivity score” value is -0.77 (inactive). The growth sensitivity score was -0.44 (inactive) in experiment [3] and -1.26 (inactive) in experiment [4].
Consider `CN1CCN2c3ncccc3Cc3ccccc3C2C1` (centres undefined) [Mirtazapine] (stock concentration (mM, diluted 1:100): 10), for which the “CDA2-GFP sporulation assay sensitivity score” value in experiment [1] is 12.7 (inactive). In addition, in experiment [2], the “HIS4 meiotic recombination assay sensitivity score” value is 3.31 (inactive). Moreover, the values for the growth sensitivity score in experiment [3] and in experiment [4] were 2.89 (active) and -0.03 (inactive), respectively.
For the compound `CNS(=O)(=O)Cc1ccc2[nH]cc(CCN(C)C)c2c1` [Sumatriptan succinate] (stock concentration (mM, diluted 1:100): 7.2), the “CDA2-GFP sporulation assay sensitivity score” value in experiment [1] is -0.43 (inactive). For the same compound, in experiment [2], the “HIS4 meiotic recombination assay sensitivity score” value was -0.69 (inactive). Besides, the growth sensitivity score in experiment [3] is 0.45 (inactive); in experiment [4], -1.56 (inactive).
On to `CC(N/C(=N\C#N)Nc1ccncc1)C(C)(C)C` (centres undefined) [Pinacidil monohydrate] (stock concentration (mM, diluted 1:100): 10), for which, in experiment [1], the “CDA2-GFP sporulation assay sensitivity score” value is 1.62 (inactive). Moreover, the “HIS4 meiotic recombination assay sensitivity score” value in experiment [2] was -1.38 (inactive). The growth sensitivity score in experiment [3] was -0.96 (inactive); in experiment [4] it was 1.52 (inactive).
Regarding `COC(=O)CCc1ccc(OCC(O)CNC(C)C)cc1` (centres undefined) [Esmolol hydrochloride] (stock concentration (mM, diluted 1:100): 9), the “CDA2-GFP sporulation assay sensitivity score” value in experiment [1] was 0.86 (inactive). The “HIS4 meiotic recombination assay sensitivity score” value in experiment [2] was 0.23 (inactive). The growth sensitivity score was -2.29 in experiment [3] and -0.5 (inactive) in experiment [4].
On the same counts, the results for `Nc1nc2ccc(OC(F)(F)F)cc2s1` [Riluzole] (stock concentration (mM, diluted 1:100): 9.9) are 16.9 (active), 6.83 (active), 15.4 (active) and 5.49 (active).
On the same counts, the results for `CN1CCN(c2c(F)cc3c(=O)c(C(=O)O)cn4c3c2SCC4)CC1` [Rufloxacin hydrochloride] (stock concentration (mM, diluted 1:100): 10) are -0.17 (inactive), -0.04 (inactive), 17.4 (active) and -0.18 (inactive).
With `CC(C)c1ccc2c(c1)c(SC(C)(C)C)c(CC(C)(C)C(=O)O)n2Cc1ccc(Cl)cc1` [Tocris-1311] (stock concentration (mM, diluted 1:100): 10), the “CDA2-GFP sporulation assay sensitivity score” value in experiment [1] was 11.2 (active). In addition, in experiment [2], the “HIS4 meiotic recombination assay sensitivity score” value is -0.42 (inactive). In addition, the growth sensitivity score in experiment [3] was 6.29 (active); in experiment [4], -0.4 (inactive).
In the same order, the values of `CC12CC3CC(C)(C1)CC(N)(C3)C2` [Memantine hydrochloride] (stock concentration (mM, diluted 1:100): 8.3) are 2.32 (inactive), 1.61 (inactive), -0.36 (inactive) and -0.66 (inactive).
`O=C(O[C@@H]1C[C@@H]2C[C@H]3C[C@H](C1)N2CC3=O)c1c[nH]c2ccccc12` [Dolasetron mesylate] (stock concentration (mM, diluted 1:100): 10.4): in experiment [1], the “CDA2-GFP sporulation assay sensitivity score” value is -1 (inactive). The “HIS4 meiotic recombination assay sensitivity score” value in experiment [2] is -3.34 (inactive). In addition, the growth sensitivity score in experiment [3] is -0.71 (inactive); in experiment [4], 0.44 (inactive).
For `Cc1cn([C@H]2C=C[C@@H](CO)O2)c(=O)[nH]c1=O` [Stavudine] (stock concentration (mM, diluted 1:100): 10), the “CDA2-GFP sporulation assay sensitivity score” value in experiment [1] was -1.16 (inactive). Also, the “HIS4 meiotic recombination assay sensitivity score” value in experiment [2] is -1.75 (inactive). In addition, the growth sensitivity score in experiment [3] was 0.68 (inactive); in experiment [4] it was 0.1 (inactive).
Turning to `COc1cc2nc(N(C)CCCNC(=O)C3CCCO3)nc(N)c2cc1OC` (centres undefined) [Alfuzosin] (stock concentration (mM, diluted 1:100): 10), the “CDA2-GFP sporulation assay sensitivity score” value in experiment [1] is 0.06 (inactive). Moreover, the “HIS4 meiotic recombination assay sensitivity score” value in experiment [2] is -0.29 (inactive). Further, the growth sensitivity score in experiment [3] is -1.12 (inactive); in experiment [4], -0.26 (inactive).
`O=C(c1ccc(F)cc1)C1CCN(CCn2c(=S)[nH]c3ccccc3c2=O)CC1` [Altanserin] (stock concentration (mM, diluted 1:100): 10): the “CDA2-GFP sporulation assay sensitivity score” value in experiment [1] is 2.43 (inactive). For the same compound, the “HIS4 meiotic recombination assay sensitivity score” value in experiment [2] is -0.6 (inactive). Moreover, the growth sensitivity score in experiment [3] is -0.28 (inactive); in experiment [4] it was -0.21 (inactive).
In the same order, the values of `CCCCN1CCCC1CNC(=O)c1cc(C#N)c2ccccc2c1OC` (centres undefined) [Nafadotride] (stock concentration (mM, diluted 1:100): 10) are 3.66 (inactive), -0.64 (inactive), -2.8 and -0.11 (inactive).

These data come from the supplement of paper PMC3414501.
